Data published in PubChem BioAssay AID2100 (National Center for Advancing Translational Sciences (NCATS), 2009).
Hit rate of the full screen: of about 300,000 compounds, about 1,200 (0.4%) were called active. Entries that show only a call come without a potency. Roughly 3% stayed inconclusive and do not appear here. The call rests on the fitted dose curve; in most records, active means well fitted inhibition curve with a large enough effect; inconclusive means small, poorly fitted or top-dose-only effect, or another doubt; inactive means no such curve, though single readings can be large or run the other way. Only a selection was taken, and actives are over-represented in it overall.

target: Lysosomal alpha-glucosidase (Homo sapiens) (UniProt P10253); assay: qHTS Assay for Inhibitors and Activators of Human alpha-Glucosidase Cleavage of Glycogen; conditions: recombinant GAA, glycogen substrate, Amplex Red glucose oxidase fluorescence; series mostly up to 76.4 µM;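 further: the screen sought inhibitors and activators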
From the text: NIH Chemical Genomics Center [NCGC] NIH Molecular Libraries Probe Production Centers Network [MLPCN] MLPCN Grant: R03 MH084841-01 Assay Submitter (PI): Wei Zheng NCGC Assay Overview: Alpha-glucosidase is responsible for the hydrolysis of terminal, non-reducing 1,4-linked alpha-D-glucose residues, which releases alpha-D-glucose. It is a lysosomal hydrolase that is required for the degradation of a small percentage (1-3%) of cellular glycogen in humans. Deficiency of this enzyme results in glycogen-storage disease type II (GSDII), also referred to as Pompe disease, an autosomal recessive disorder. Structurally normal glycogen is accumulated in the lysosomes and cytoplasm in affected patients, primarily in muscle tissues. Excessive glycogen storage within lysosomes may interrupt normal functioning of other organelles and leads to cellular injury. In turn, this leads to enlargement and dysfunction of the entire organ involved (eg: cardiomyopathy and muscle weakness). It has been reported that the improper folding and trafficking of alpha-glucosidase resulting from genetic mutations may account for a significant number of Pompe patients. […] We optimized this alpha-glucosidase assay in 1536-well plate format for identification of novel small molecule inhibitors or activators with structures other than the sugar analogs in order to develop new pharmacological chaperones. Previous assays of alpha-Glucosidase have utilized a non-natural fluorescent substrate to probe enzyme activity. The present assay measures enzyme activity on glycogen using a coupled-assay system to glucose oxidase.
NCGC Assay Protocol Summary: This is an enzyme assay using glycogen from bovine liver (Sigma catalog #: G0885) as the substrate and recombinant human alpha-glucosidase as the enzyme preparation. Upon hydrolysis of the substrate, the glucose product can be detected using the Amplex Red Glucose Oxidase Assay Kit (Invitrogen catalog #: A22189). The product of this reaction can be read with a fluorescence plate reader with an excitation at 573 nm and an emission at 610 nm. Data were normalized to the controls for basal activity (without enzyme) and 100% activity (with enzyme). The AC50 values were determined from concentration-response data modeled with the standard Hill equation. Assay buffer for enzyme reaction: 50 mM citric acid (titrated with potassium phosphate to pH 5.0), 0.01% Tween-20 (pH 5.0 is an optimal condition for this enzyme assay) Assay buffer for Amplex Red reaction: Tris-HCl, pH 7.5 1536-well assay protocol for the alpha-glucosidase assay: (1) Add 2 ul/well alpha-glucosidase enzyme solution (4 nM final) (2) Add 23 nL compounds in DMSO solution. The final titration was 0.7 nM to 77 uM. (3) Add 1 ul of glycogen substrate solution (30 ug) (4) Incubate at 37 C for 40 min (5) Add 2 ul tris-HCl buffer with Amplex Red reagents (6) Incubate 45 min at room temperature. (7) Detect the assay plate in a ViewLux plate reader (PerkinElmer) with Ex=573 nm and Em=610nm. Keywords: Alpha-glucosidase, Pompe Disease, pharmacological chaperone, chaperone therapy, high throughput screening, alpha-glucosidase inhibitor, MLSMR, MLSCN, NIH Roadmap, qHTS and NCGC
Potency means the concentration at half of the fitted maximal effect.

SMILES	Potency
Cc1ccc(NC(=O)N(Cc2ccc3c(c2)OCO3)C2CCN(Cc3ccccc3)CC2)cc1F	inactive
Fc1ccc(N2CCN(Cc3ccc4c(c3)OCO4)CC2)cc1	inactive
Oc1cc2c(cc1CN1CCN(c3ccccc3)CC1)OCO2	2000 nM (active)
Cn1cc(/C=C/c2nc3ccccc3c(=O)n2-c2ccccc2)c2ccccc21	inactive
CC(C)c1ccc(O)c(CN2CCN(c3ccccc3)CC2)c1	inactive
